Screens (PubChem)
ssDAF-12 act: activates DAF-12 receptor from parasite S. stercoralis; activation, % at 6.8 µM; HEK293 ssDAF-12/GRIP1 lit1-tk-luc reporter, luminescence; % of 3 µM dafachronic acid response; 370,000 tested, 1% active;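 active = activation above the mean over all tested compounds plus 3 SD, cut at about 0.9% in these data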;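 also: 0% = DMSO-only wells and 100% = 3 µM delta7-dafachronic acid wells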
hgDAF12 agonist: activates the H. glycines DAF-12 receptor ligand-binding domain; HEK293 GAL4-hgDAF12 UAS-luciferase reporter, agonist luminescence; normalized to butyrate control; activation, % at 6.8 µM; 370,000 tested, 1.8% active; AID 687014;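 active = activation above a cutoff set at the mean of all screened compounds plus 3 SD, cut at about 10% in these data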;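 also: 0% = DMSO wells and 100% = sodium butyrate wells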
DAX1 inh-1: blocks DAX1 repression of SF-1 activated StAR promoter; HEK293T StAR-luciferase reporter, SF-1/DAX-1 repression relief; inhibition, % at 6.8 µM; 370,000 tested, 1.1% active;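 active = inhibition above the mean over all tested compounds plus 3 SD, cut at about 3.6% in these data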;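 also: 0% = DAX-1 cells with DMSO and 100% = cells lacking DAX-1 with DMSO; higher inhibition means more luminescence from relief of DAX-1 repression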
hcDAF-12 act: activates DAF-12 receptor from parasite H. contortus. HEK293 hcDAF-12 lit1-tk-luc reporter, luminescence; 0% DMSO, 100% Δ7-dafachronic acid. activation, % at 6.8 µM. 370,000 tested, 1.4% active. AID 652067;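 active = activation above the mean of all tested compounds plus 3 SD, cut at about 5.5% in these data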;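 also: 100% = response to 3 µM Δ7-dafachronic acid high control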
DAX1 inh-2: NR0B1 (DAX1) inhibition; HEK293 Gal4-DAX1 luciferase reporter, luminescence; inhibition, % at 6.75 µM; 340,000 tested, 0.99% active; P51843; AID 504766;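 active = inhibition above the mean over all tested compounds plus 3 SD, cut at about 4.2% in these data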;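 also: 0% = DAX1-transfected cells with DMSO and 100% = empty-vector control cells with DMSO; inhibition shows as a rise in luminescence from relieved DAX1 repression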
LXRb hcDAF ctr: activates human LXR-beta, counter-screen for hcDAF-12 agonists. 3,400 tested, under 10 active. HEK293 Gal4-LXR tk-luc reporter, luminescence, 24 h; normalized: DMSO 0%, positive control 100%. shares compounds with hcDAF-12 act. activation, % at 6.8 µM. AID 743027;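 active = mean percent activation of the reporter above a cutoff set as the average over tested compounds plus their standard deviation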
Target sequence (P55055 whole entry, looked up, the tested form may be a part): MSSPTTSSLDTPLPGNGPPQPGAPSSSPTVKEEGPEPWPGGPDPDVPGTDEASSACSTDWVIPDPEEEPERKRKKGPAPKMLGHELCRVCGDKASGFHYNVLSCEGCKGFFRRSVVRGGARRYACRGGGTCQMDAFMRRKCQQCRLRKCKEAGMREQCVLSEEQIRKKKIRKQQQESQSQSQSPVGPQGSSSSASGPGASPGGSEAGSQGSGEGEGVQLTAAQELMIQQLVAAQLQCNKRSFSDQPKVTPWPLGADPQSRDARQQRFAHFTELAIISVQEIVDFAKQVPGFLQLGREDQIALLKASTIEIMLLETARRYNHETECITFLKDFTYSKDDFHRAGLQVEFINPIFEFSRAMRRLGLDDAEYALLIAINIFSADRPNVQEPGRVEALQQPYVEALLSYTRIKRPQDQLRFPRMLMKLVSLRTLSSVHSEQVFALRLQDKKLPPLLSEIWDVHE
hcDAF12 conf: confirmation of H. contortus DAF-12 agonists; shares compounds with hcDAF-12 act; HEK293 hcDAF-12 lit1-tk-luc reporter, luminescence; % of Δ7-dafachronic acid response; activation, % at 6.8 µM; 3,400 tested, 61% active; AID 743032;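 active = mean activation across triplicate tests above the threshold derived from the earlier primary screen, cut at about 5.5% in these data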;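 also: 0% = DMSO only wells and 100% = 3 µM Δ7-dafachronic acid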
hgDAF12 conf: confirmation of H. glycines DAF-12 agonists. shares compounds with hgDAF12 agonist. HEK293 GAL4-hgDAF12 luciferase reporter, agonist mode; percent of butyrate response. activation, % at 6.8 µM. 3,300 tested, 80% active;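 active = mean activation over triplicate wells above the hit cutoff derived from the earlier primary screen, cut at about 11% in these data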;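 also: 0% = DMSO low control and 100% = 2 mM sodium butyrate high control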
LXRb DAF12 ctr: activates human LXR-beta, counter-screen for DAF-12 agonists | 3,300 tested, under 10 active | shares compounds with hgDAF12 agonist | HEK293 Gal4-LXR luciferase reporter, 24 h | activation, % at 6.8 µM;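 active = mean activation of the triplicate above a set limit carried over from the primary screen, none filed active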
* marks the source's active call; other numbers are inactive results; . = not tested or not shown. Sampled rows, rich in hits. Any-hit rate of the full collection: about 4.1%.

SMILES	ssDAF-12 act	hgDAF12 agonist	DAX1 inh-1	hcDAF-12 act	DAX1 inh-2	LXRb hcDAF ctr	hcDAF12 conf	hgDAF12 conf	LXRb DAF12 ctr
Cc1cc(NC(=O)c2ccc(C(C)(C)C)cc2)no1	0	15*	3	7.2*	2	2	5.6*	21*	1
C[C@@H]1CN([C@H](C)CO)C(=O)c2c(c3ccccc3n2C)-c2ccccc2CO[C@@H]1CN(C)C(=O)CCN(C)C	-1	-1	-1	-1	.	.	.	.	.
COC(=O)[C@]12C[C@H](CC(=O)N3CCCC3)C(=O)N(Cc3ccc4c(c3)OCO4)C1=C[C@H](COCc1ccccc1)O[C@@H]2C	-1	-2	0	-2	.	.	.	.	.
CN1C(=O)C2C=CC1C1C(=O)N(c3ccccc3)C(=O)C21 (configuration not stated)	1	17*	4.0*	9.5*	4	1	6.2*	0	0
Cc1cc(N/N=C/c2ccccc2Br)nc2ccccc12	-1	3	0	1	0	.	.	.	.
CN1CCSc2ccc(C(=O)Nc3cccc(F)c3)cc21	2.0*	24*	3.8*	11*	7.4*	1	8.3*	25*	1
CN(C)C=Nc1ccc2nc3c(cc2c1)[nH]c1ccccc13	1.9*	17*	2	18*	1	1	13*	19*	1
Cc1ccc(C)c(OCc2cc(C(=O)NC(C)c3cnn(C)c3)no2)c1 (configuration not stated)	-1	2	-1	-2	1	.	.	.	.
NC(=O)c1c(N)[nH]c(C(=O)c2ccccc2)c1-c1ccc(Cl)cc1Cl	-1	1	1	0	.	.	.	.	.
Cc1ccccc1-c1ccc2c(c1)O[C@H](CN(C)C(=O)C1CC1)[C@@H](C)CN([C@@H](C)CO)S2(=O)=O	-2	-2	-2	-1	1	.	.	.	.
O=C(NC1CCCCCC1)c1cccc(N2CCCC2=O)c1	0	13*	2	7.8*	-1	1	10*	13*	1
Nc1ccc2nn(-c3ccc(F)cc3)nc2c1	2.3*	16*	2	14*	4.3*	1	2	16*	1
O=C(N[C@@H](Cc1cccnc1)C(=O)N1CCC[C@H]1C(=O)NCCc1ccccc1Cl)c1ccco1	0	1	0	0	.	.	.	.	.
CCCS(=O)(=O)NC(=O)C1(C)CCCN(C(=O)c2ccccc2OC)C1 (configuration not stated)	-1	2	1	1	.	.	.	.	.
Cc1cc2nc(-c3ccc(SCC(=O)Nc4ccc5c(c4)OCCO5)nc3)[nH]c2cc1C	0	15*	3	7.3*	1	1	4	15*	1
O=C(/C=C/c1ccc([N+](=O)[O-])cc1)c1ccco1	-1	-2	0	-1	1	.	.	.	.
O=C(O)c1cccc(-c2nnn(Cc3ccccc3Cl)n2)c1	2.0*	13*	4.4*	6.7*	-4	1	8.5*	22*	1
Cc1nc2nc(-c3cccs3)[nH]c2cc1Br	1.0*	23*	1	8.9*	3	1	8.3*	22*	1
O=C(N/N=C/c1c[nH]c2ccccc12)c1cccs1	1.7*	14*	1	6.9*	.	1	6.4*	11*	0
O=C(Nc1ccccc1)c1cc2ccccc2o1	1.9*	19*	3	13*	-1	2	17*	22*	1
S=C(Nc1ccccc1Cl)N1CCCCCC1	-1	1	0	0	-1	.	.	.	.
O=C(Nc1nc2ccc(Cl)cc2s1)C1CCCO1 (configuration not stated)	0	8	1	1	2	.	.	.	.
Cc1occc1C(=O)Nc1ccc2ccccc2c1	1.4*	14*	2	11*	4.4*	1	5	16*	1
